# The list is not random: actives were taken first. Their share in the collection is about 19%.
# HT1080 IDH1KD tx = HT-1080 IDH1 knockdown cell toxicity (counter line). actives 2% (n = 360,000). HT-1080 IDH1 knockdown viability, ATP luminescence, 48 h. Potency, µM (highest dose often 46.1 µM), without a hit: at the top dose activity, negative = toxicity, usual class: cytotoxic;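 note: potency is the fitted concentration of half-maximal effect; 0% = DMSO wells and -100% = cell-free medium wells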
#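 In this qHTS, HT-1080 cells depleted of IDH1 are exposed for 48 h at 37 °C to compound titrations. Toxicity is scored from CellTiter-Glo luminescence, with DMSO as full viability and medium alone as none.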
# TDP1 cell CPT = DT40-hTDP1 cell growth loss with CPT | chicken DT40 Tdp1-/-;hTDP1 cells + 20 nM CPT, ATP luminescence, 48 h | Potency, µM (top dose mostly 46.2 µM), for inactives: at the highest dose activity change, negative = growth inhibition, hits mostly inhibitors | actives 12% (n = 420,000); note: potency is the fitted concentration of half-maximal effect; nearly all actives have a fitted effect of over 55% in size
#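 Cell growth measured by CellTiter-Glo luminescence after a minimum 48 h, 37 C compound exposure with 20 nM CPT in Tdp1-knockout DT40 cells stably expressing hTDP1, seeded 400/well; qHTS titration format.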
# IL-1B inflam inh = blocks inflammasome-driven IL-1 beta release; THP-1 LPS/ATP IL-1B secretion, AlphaLISA, 16 h; stronger effect = lower value; activity change, % at 57.5 µM; actives 4.7% (n = 360,000); AID 743279; in the data active = activity change below about -50%; inconclusive = mostly about -30% to -49%
#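 Secreted IL-1B measured by AlphaLISA bead assay after 16 h compound exposure of THP-1 cells; compounds (final up to 57.5 uM) added 1 h before LPS (250 ng/mL) and ATP (1.25 mM) stimulation; lower signal means less secretion.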
# HT1080-NT tox = kills 2HG-producing HT-1080-NT fibrosarcoma cells. actives 1.6% (n = 360,000). Potency, µM (series often up to 46.1 µM), for inactives: at the top dose activity, negative = less viability, most hits filed as cytotoxic. HT-1080-NT fibrosarcoma viability, CellTiter-Glo ATP luminescence, 48 h;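 note: NT is the 2HG producing partner of a matched IDH1 knockdown line; potency is the fitted concentration of half-maximal effect; 0% = DMSO-treated cells and -100% = media-only wells without cells; nearly all actives have a fitted effect of over 55% in size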
#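 Viability of the 2HG-overproducing fibrosarcoma line after 48 hours of compound exposure at 37 degrees C was determined by luminescence with CellTiter-Glo, and concentration-effect curves were then fitted and categorized.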
# DT40 TDP1 no CPT = qHTS for Inhibitors of human tyrosyl-DNA phosphodiesterase 1 (TDP1): qHTS in cells in absence of CPT. AID 686978, 2013. DT40 Tdp1-/- hTDP1 cells, no CPT, ATP luminescence, 48 h. actives 15% (n = 420,000). Potency, µM (highest dose often 46.2 µM), without a hit: at the highest dose activity change, negative = growth inhibition, most hits filed as inhibitors; note: potency is the fitted concentration of half-maximal effect; nearly all actives have a fitted effect of over 55% in size
#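 Chicken DT40 Tdp1-/- cells complemented with human TDP1, screened without camptothecin (DMSO vehicle only), 400 cells/well. Compounds pin-transferred, cells incubated at 37 °C for at least 48 hr. Growth read as ATP-dependent luminescence (CellTiter-Glo, 30 min at RT).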
# * marks the source's active call; other numbers are inactive results; ? = inconclusive; . = no result shown; [ ] = remark or other dose. Unless noted, calls come from the whole dose curve; as a rule, active = well fitted curve in the direction sought with a large enough effect; inconclusive = small, poorly fitted or top-dose-only effect, or another doubt; inactive = no such curve, though single readings can be large; an effect the other way counts as inactive or inconclusive. Unless noted, % is set by controls: 0 for no effect and ±100 for the full control effect.
SMILES,HT1080 IDH1KD tx,TDP1 cell CPT,IL-1B inflam inh,HT1080-NT tox,DT40 TDP1 no CPT
CCOC(=O)c1c(C)oc2nc(C)nc(NCC3CCN(Cc4cc(C)ccc4C)CC3)c12,.,-9.2%,.,.,-19.9%
CCCCCCCN1C/C=C\C(c2ccc(OC)cc2)N(Cc2ccc(F)cc2)C(=O)[C@H]1Cc1ccccc1 (stereo partly drawn),-1.4%,?,3.8,-3.6%,18.4µM*
O=C(CSc1nnc(-c2cc3ccccc3cc2O)n1Cc1ccco1)c1ccc(F)cc1,?,13µM*,-14.3,-27.2%,16.4µM*
O=[N+]([O-])c1cc(S(=O)(=O)NCCCN2CCOCC2)ccc1Cl,-4.4%,3.5%,-64.3*,0.2%,-17.9%
Cc1occc1-c1nnc(-c2cc([N+](=O)[O-])cc([N+](=O)[O-])c2)o1,0.3%,?,17.0,-7.6%,?
CCOc1cc(N2CCOCC2)c(OCC)cc1NC(=O)c1c(-c2ccccc2)noc1C,0.6%,?,5.1,-1.4%,-54.3%
COc1ccc(CN(C)C(=O)c2cccc(S(=O)(=O)NCc3ccccc3)c2)cc1F,3.3%,-10.6%,9.1,3.5%,7.9%
O=C(Nc1ccc(F)cc1)C(CCc1ccccc1)N1CCN(c2cccc(C(F)(F)F)n2)CC1 (stereo not drawn),?,18.4µM*,-0.3,?,?
O=S(=O)(/C=C/c1ccccc1)N1CCC(n2c(C3CCCO3)nc3cccnc32)CC1 (stereo not drawn),.,10.9%[9.04 µM],.,.,-14.8%
O=C(Nc1ccc(Cn2ccnc2)cc1)c1cccc(C(F)(F)F)c1,-11.0%,-23.7%,-54.3*,0.9%,-17.3%
CCOc1ccc(CCNC(=O)CN2CCN(Cc3ccccc3C)C2=O)cc1OCC,-2.1%,?,-7.6,-3.0%,?
CC(=O)NC(=S)NNC(=O)CCc1ccccc1,-4.7%,?,-7.0,-0.4%,?
O=C(NCC1CC1)c1cc2c(c(-c3cccc(-c4ccccc4F)c3)n1)[C@H](CCO)N(C(=O)CC1CC1)C2,?,?,0.0,23.1µM*,18.4µM*
Cc1ccc(C)c(S(=O)(=O)c2nnn3c2nc(Nc2ccc(C)c(C)c2)c2sccc23)c1,.,-0.4%,.,.,-12.7%
CC1CC(C)CN(S(=O)(=O)c2ccc(NC(=O)c3ccc(=O)[nH]c3)cc2)C1 (stereo not drawn),5.17µM*,3.26µM*,9.6,5.8µM*,2.91µM*
COC(=O)c1ccc(C2Nc3cccc4cccc(c34)N2)cc1,-25.3%,8.2µM*,6.3,-4.7%,9.2µM*
Cc1ccc(Cn2c(SCC(C)C)nc3c2c(=O)n(C)c(=O)n3C)cc1,-6.2%,25.9µM*,-27.6,-0.7%,25.9µM*
COc1cc(-c2ccc(NC(C)=O)c(OC)c2)ccc1NC(C)=O,-11.9%,-0.7%,-3.1,-19.7%,-2.2%
Cc1c(C(=O)Nc2ccc(Cc3ccncc3)cc2)cccc1[N+](=O)[O-],?,?,-50.1*,?,?
Cc1ccc2cc(CNC(C)CO)c(N3CCC(O)CC3)nc2c1 (stereo not drawn),.,0.6%[9.04 µM],.,.,-7.3%
CCOC(=O)c1ccc(NC(=S)Nc2ccc(Br)cc2N)cc1,?,-15.1%,18.1,?,-19.1%
CC(C)NC(=O)C1(C)CCN1C(=O)Cc1ccc(-c2ccccc2)cc1 (stereo not drawn),?,16.4µM*,-1.5,?,13µM*
CN(C(=O)COc1ccc(-c2nnco2)cc1)C1CCS(=O)(=O)C1 (stereo not drawn),0.0%,16.1%,4.9,-1.9%,-12.3%
CCCCOC(=O)C(C#N)c1nc2ccccc2nc1N1CCOCC1 (stereo not drawn),-8.7%,?,?,-8.0%,?
O=C(CCc1c[nH]c2ccccc12)N1CCN(c2ccc(O)cc2)CC1,13µM*,5.17µM*,30.6,?,7.31µM*
SMILES,HT1080 IDH1KD tx,TDP1 cell CPT,IL-1B inflam inh,HT1080-NT tox,DT40 TDP1 no CPT
CCCCNC(=O)C1CCN(Cc2ccc(OCc3ccccc3)cc2)CC1,?,?,-7.8,?,?
CCCc1ccc(S(=O)(=O)N2CCC(c3nnc(-c4cccc(C)c4)o3)CC2)cc1,.,5.17µM*,.,.,4.61µM*
Cc1c(C(=O)N(C)Cc2nccs2)sc2ncnc(NCC3CCCO3)c12 (stereo not drawn),.,-20.3%,.,.,?
CN(C)C(=O)c1ccc(Nc2ncnc3sc4c(c23)CCCCC4)cc1,-24.9%,?,-12.2,?,23.1µM*
CCOC(=O)c1cc(-c2ccncc2)nc2c1c(C)nn2C,?,?,?,?,18.4µM*
CC(C)N1CCc2c(sc(NC(=O)c3ccc(S(=O)(=O)N(C)C4CCCCC4)cc3)c2C(N)=O)C1,.,?,.,.,18.4µM*
CCCCOC(=O)C1CN(c2ccccc2)N=C1C(C)=O (stereo not drawn),0.0%,-11.5%,-1.3,-1.5%,?
Cc1ccc(C(=O)NCCCN2CCOCC2)cc1Cl,-2.5%,29.5%,13.3,13.9%,-2.7%
COCCN1CCn2c(nc3cc(NC(=O)c4ccc(OC)cc4)ccc32)C1,23.1%,20.6µM*,-6.6,28.4%,20.6µM*
CC(C)CN(CC(C)C)S(=O)(=O)c1cc([N+](=O)[O-])ccc1N1CCCCCC1,?,?,-20.1,-5.0%,16.4µM*
COCCN(Cc1cc2cccc(C)c2[nH]c1=O)C(=O)c1ccccc1,3.4%,-12.4%,15.4,8.4%,-2.4%
Cc1ccc(NC(=O)c2ccc(NC(=O)c3ccccc3)cc2)cc1C,?,13µM*,0.0,?,?
O=C(c1ccco1)N1CCN(CC(O)Cn2c3ccccc3c3ccccc32)CC1 (stereo not drawn),?,18.4µM*,-23.7,-29.9%,?
Cc1cc(C)n(-c2ccc(C(=O)OC(C)C(=O)Nc3ccc(C(N)=O)cc3)cc2)n1 (stereo not drawn),-14.9%,-24.5%,-15.1,-10.6%,-27.4%
COc1cc(Nc2nc3ccccc3nc2NS(=O)(=O)c2ccc([N+](=O)[O-])cc2)cc(OC)c1OC,-5.6%,10.3µM*,-12.1,-18.6%,?
Cc1ccc(-c2nnc(Nc3ccc(Cl)c(Cl)c3)c3ccccc23)cc1S(=O)(=O)NCCO,.,18.4µM*,.,.,18.4µM*
O=C(NCCc1ccccc1)c1c(F)c(F)c(F)c(F)c1F,-7.0%,-0.6%,?,4.1%,-3.2%
CCC(=O)N1Cc2cc(C(=O)NCC(F)(F)F)nc(-c3cccc(-c4cncnc4)c3)c2[C@H]1CCO,15.1%,-8.1%,-12.8,3.8%,-2.9%
CN1CCC(C)(C(=O)Nc2ccc3c(c2)OCCO3)C1 (stereo not drawn),14.9%,0.1%,-7.5,8.2%,-2.6%
Fc1ccc(CN2CC[C@H]3C=CCc4cccc(c43)C2)cc1,-11.8%,?,24.3,-4.9%,?
CCOc1ccccc1OCC(=O)NCCc1ccc(S(N)(=O)=O)cc1,15.3%,-0.5%,-7.2,4.2%,-18.1%
CN(NC1OC(=O)c2ccccc21)c1ccc(C(F)(F)F)cc1[N+](=O)[O-] (stereo not drawn),-0.3%,4.5%,.,-8.0%,2.6%
OCCCNc1cc(-c2ccnc(Nc3cccc(Cl)c3)n2)ccn1,?,0.146µM*,-108.3*,-44.9%,0.164µM*

# Source: PubChem
